Source: PubChem
GPR151 ag: activators of human GPR151. Q8TDV0. PathHunter beta-arrestin GPR151 cells, luminescence. activation, % at 11.2 µM. 1% of 650,000 active; in the data active = activation above about 4.9%;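 also: 0% = median of compound wells and 100% = cells with positive control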
Target sequence (Q8TDV0 whole entry, looked up): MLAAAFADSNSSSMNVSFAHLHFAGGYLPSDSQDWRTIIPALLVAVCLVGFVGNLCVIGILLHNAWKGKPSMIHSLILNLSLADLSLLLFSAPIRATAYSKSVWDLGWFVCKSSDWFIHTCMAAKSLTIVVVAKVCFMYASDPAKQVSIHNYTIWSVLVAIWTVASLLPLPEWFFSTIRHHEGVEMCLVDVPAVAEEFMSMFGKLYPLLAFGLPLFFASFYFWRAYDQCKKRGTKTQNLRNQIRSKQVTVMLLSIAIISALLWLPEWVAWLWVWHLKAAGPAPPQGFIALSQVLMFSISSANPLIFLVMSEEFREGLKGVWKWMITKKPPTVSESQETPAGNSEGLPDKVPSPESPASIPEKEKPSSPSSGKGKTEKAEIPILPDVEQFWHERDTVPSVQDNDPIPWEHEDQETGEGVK
TEAD-YAP block: TEAD-YAP interaction inhibition | AID 1259422 | inhibition, % at 9.12 µM | 1.4% of 640,000 active | HEK-TIYL cells, TEAD-Gal4/YAP UAS-luciferase luminescence; in the data active = inhibition above about 32%;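 also: 0% = median of test compound wells and 100% = reference inhibitor wells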
FBW7 activator: activators of human E3 ligase FBW7 | AlphaScreen FBW7–phospho-cyclin E peptide binding, activator screen | normalized activity (activation), % at 26.1 µM | 0.13% of 650,000 active; in the data active = normalized activity above about 1.9%;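 also: purified mutant Fbw7 with reduced substrate affinity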
MITF primary: human MITF inhibition, primary screen. inhibition, % at 2.6 µM. AlphaScreen MITF homodimerization, bead proximity signal. 0.91% of 650,000 active; in the data active = inhibition above about 50%;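 also: 0% = vehicle wells with protein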
An asterisk follows results filed as active; · = not tested or not shown; ! = repeats disagree. Only some compounds are listed: those with a hit (about 3.4% of all), similar ones and a draw of the others.

SMILES	GPR151 ag	TEAD-YAP block	FBW7 activator	MITF primary
CCOc1ccc(-c2nc(CSCC(=O)O)c(C)o2)cc1	0.9	98.4*	0.1	-9.9
O=C(Nc1cc(Cl)ccc1Cl)c1cc(Cl)cc(Cl)c1O	1.1	56.8*	-0.1	2.2
Cc1ccccc1Nc1nc(N)nc(COC(=O)c2ccc(N3CCCC3)c([N+](=O)[O-])c2)n1	0.5	-6.6	0.2	-1.1
COCCCNC(=O)c1cccn2c(=O)c3cc4ccccc4cc3nc12	0.6	35.7*	0.1	-4.9
Cc1cc(-c2cccc3[nH]c(C(F)(F)F)nc23)nn1C(=O)c1ccncc1	-0.9	34.2*	-0.2	1.5
CCOC(=O)c1cnn(-c2ccc(Cl)nn2)c1N	0.1	-39.3	0.1	9.1
O=C(N/N=C/c1cc(I)ccc1O)c1ccccc1O	0.5	67.0*	-0.3	-10.5
COC(=O)N1CC(=O)N(OCN2C(=O)c3ccccc3C2=O)C1c1ccccc1 (centres undefined)	0.3	-7.5	0.3	13.5
CC(=O)Nc1ccc(NC(=O)Cn2cnc3c(cnn3C(C)(C)C)c2=O)cc1	-0.3	2.0	4.0*	17.6
CCN(CC)CCCNC(=O)Cn1c(C)cc2ccccc2c1=O	0.4	6.0	0.0	10.8
COc1ccc(-c2cn3nc(N4CCCC(C(=O)N5CCCCCC5)C4)sc3n2)cc1 (centres undefined)	0.7	45.0*	-0.2	6.8
CC(C)Oc1ccc(C(=O)NCCCCCC(=O)O)cc1	0.5	39.1*	1.2	5.2
CC(C(=O)c1ccc(-c2ccccc2)cc1)[n+]1ccccc1 (centres undefined)	0.3	17.9	-0.2	-9.8
COc1cc(Nc2nc(Nc3ccc(-n4ccnc4)cc3)nc3c2ncn3-c2ccsc2)cc(OC)c1OC	-0.4	44.0*	0.1	-3.0
Cc1csc(=Nc2ccccc2F)n1/N=C/c1ccsc1	-2.3	-11.9	0.4	10.3
COc1ccc(-c2cn3nc(C)c(C)nc3n2)cc1	-7.7	57.4*	0.1	1.5
O=C(CO)N/N=C\c1c(F)cccc1Cl	-0.2	30.9	0.2	12.7
COc1ccc(C(=O)[C@@H]2[C@@H](c3cccnc3)C(C#N)(C#N)[C@H]3C=Cc4ccccc4N23)cc1	2.5	58.4*	0.3	12.1
Cc1cccc(-n2ncc3c(Nc4ccc(Cl)c(Cl)c4)ncnc32)c1	0.3	17.5	-0.1	-2.4
Cn1c(=O)[nH]c(=O)c2c1ncn2CC(=O)NN	-0.7	-5.7	2.4*	5.2
CCOc1ccc(C(=O)c2cc([N+](=O)[O-])ccc2N2CCOCC2)cc1	0.1	60.1*	-0.2	9.3
Cc1noc(C)c1S(=O)(=O)N1CCN(Cc2nc(C(C)(C)C)cs2)CC1	1.7	0.2	0.0	0.1
O=C(Cn1c(=O)[nH]c2ccccc21)NCc1ccc2c(c1)OCO2	-5.8	74.5*	0.1	5.6
COc1cc(OC)cc(C(=O)NN=C2CCN(C)CC2)c1	1.4	50.5*	0.0	17.8
Cn1c(=O)c2c(nc(N3CCOCC3)n2CCN)n(C)c1=O	1.3	8.4	0.6	-10.8
SMILES	GPR151 ag	TEAD-YAP block	FBW7 activator	MITF primary
CCc1ccc2nc(SCC(N)=O)c(C#N)cc2c1	0.9	49.7*	-0.1	-9.1
O=C(Cc1ccccc1)Nc1ccc(-c2nc3cccnc3s2)cc1	-0.1	-17.4	0.0	8.5
Cc1cc(C(=O)N/N=C(\CCC(=O)O)c2cccs2)c2ccccc2n1	-0.3	51.3*	0.3	11.5
Cc1cc2c(N3CCN(Cc4ccc5c(c4)OCO5)CC3)ncnc2s1	1.1	45.5*	0.0	17.3
COc1ccc(/C=C\C(=O)Nc2c3c(nn2-c2cccc(Cl)c2)CSC3)cc1OC	-0.3	-13.4	-0.1	-9.2
Cc1cccc(OC(C)C(=O)NCc2nc(-c3ccccc3)no2)c1 (centres undefined)	-0.1	8.4	0.0	-2.9
O=C(Nc1ccc(N2CCN(C(=O)c3ccco3)CC2)cc1)c1cccc2ccccc12	0.4	54.5*	0.2	9.4
CCOC(=O)c1c(NC(=O)c2cccs2)sc(C(=O)Nc2ccccc2OC)c1C	0.5	-1.9	-0.1	3.2
COCCn1c(Cc2ccccc2)nnc1SCC(=O)NC(C)(C)C	0.0	58.9*	0.0	-13.1
Cn1ccc(CC(=O)N2CCc3ccc(NC(=O)c4ccccc4Cl)cc3C2)c1	0.4	42.7*	0.1	0.8
COc1ccccc1NC(=O)c1ccc(SCC(=O)NCc2ccccc2)c([N+](=O)[O-])c1	-0.1	2.8	0.3	0.8
COCCn1nnnc1C(c1cc2cc3c(cc2[nH]c1=O)OCCO3)N1CCCC1 (centres undefined)	-0.7	-2.0	0.6	10.8
c1cc(-c2cncc(N3CCOCC3)c2)nc(Nc2ccc(-c3cnn(CCN4CCOCC4)c3)cc2)n1	-1.4	96.0*	0.9	17.1
CCS(=O)(=O)c1ncc(Cl)c(C(=O)Nc2cccc(C(F)(F)F)c2)n1	-1.8	34.1*	-0.1	-1.9
CCCCOc1ccc(NC(=O)C(=O)NC)cc1	-0.5	-7.5	0.8	18.5
CCN(C(=O)c1ccc(N2CC3CC(C2)c2cccc(=O)n2C3)c(NC(=O)c2ccccc2Br)c1)c1cccc(C)c1 (centres undefined)	0.1	3.1	-0.2	-5.7
COc1ccc2cc(-c3cc(C(=O)N4CCN(CCO)CC4)c4ccccc4n3)ccc2c1	-0.9	69.9*	0.1	-1.3
CCS(=O)(=O)c1ncc(Cl)c(C(=O)Nc2ccccc2C(F)(F)F)n1	-1.3	35.2*	0.3	23.0
Cc1c2cnn(-c3ccccc3)c(=O)c2c(C)n1C(C)C(=O)N1CCCCC1 (centres undefined)	2.0	3.3	-0.2	-5.2
COC(=O)c1cc(N=Cc2c(O)[nH]c3ccccc23)cc(C(=O)OC)c1	-0.2	-7.2	0.1	-3.9
CCOc1ccc(C(=O)NC23CC4CC(CC(C4)C2)C3)cc1[N+](=O)[O-]	0.3	-6.9	0.3	4.0
Cc1cccc(C)c1NC(=O)C(c1ccc(Cl)cc1)N(Cc1ccco1)C(=O)c1ccc(-n2cnnn2)cc1 (centres undefined)	0.7	40.9*	-0.1	-0.9
N#Cc1cc2c(nc1SCC(=O)Nc1ccccc1)CCCC2	-1.2	-38.4	-0.2	-6.7
COc1cc(Nc2nc(Cl)nc3c2ncn3-c2ccsc2)cc(OC)c1OC	0.6	35.1*	0.0	9.5
N#CC(C1=NS(=O)(=O)c2ccccc21)c1nc(C23CC4CC(CC(C4)C2)C3)cs1 (centres undefined)	1.4	62.5*	-0.1	-3.3
SMILES	GPR151 ag	TEAD-YAP block	FBW7 activator	MITF primary
O=C(N/N=C/c1ccc(O)cc1O)C(=O)N/N=C/c1ccc(O)cc1O	-2.0	4.6	-1.3	99.4*
CCCNC(=O)c1cnc(-c2ccc(N3CCOCC3)nc2)s1	0.0	-0.4	0.1	1.1
CCC(=O)Nc1ccc(C(=O)Nc2ccc(C#N)cc2)cc1	-0.4	-2.5	0.1	-4.4
Cc1nc2sc(C(c3ccco3)N3CCC(C(N)=O)CC3)c(O)n2n1 (centres undefined)	-0.6	1.5	0.3	8.0
CCOC(=O)N1CCN(S(=O)(=O)c2ccc(C(=O)Nc3ccc(C(C)=O)cc3)cc2)CC1	1.2	-11.3	-0.1	-3.8
CCc1ccc(C(=O)On2c(-c3ccc(C(C)(C)C)cc3)nc3ccccc3c2=O)cc1	-0.6	39.1*	-0.6	-6.0
c1cc(-c2ocnc2-c2ccc3cn[nH]c3c2)cc(Nc2ccc(N3CCOCC3)cc2)n1	1.5	58.4*	-0.5	-4.4
COc1cccc(NC(=O)c2ccc(NCc3ccccc3OC)c([N+](=O)[O-])c2)c1	1.0	48.8*	-0.2	2.3
O=C(O)CCC(=O)Nc1ccc(Cl)cc1C(=O)c1ccccc1	1.6	-2.9	-0.1	7.1
COc1cc(/C=C(\C#N)C(=O)NCC2CCCO2)ccc1OCc1ccc([N+](=O)[O-])cc1 (centres undefined)	0.6	-15.5	0.0	-0.6
